# The supplement of paper PMC7380943
# What was measured:
# [1] = test system: CLZ3 (HCA2 human fibroblast dual HR-NHEJ reporter); test: NHEJ repair efficiency (GFP+ cells) relative to control (log10 fold); higher = more non-homologous end joining; settings: 5 µM; doxycycline 0.5 ug/mL
# [2] = test system: CLZ3 (HCA2 human fibroblast dual HR-NHEJ reporter); test: HR repair efficiency (tdTomato+ cells) relative to control (log10 fold); higher = more homologous recombination; settings: 5 µM; doxycycline 0.5 ug/mL
# 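Throughout, for HR repair efficiency (tdTomato+ cells) relative to control: compound given one day before doxycycline, which switches on I-SceI endonuclease expression to create double-strand breaks within the integrated reporter.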
# 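Throughout, for NHEJ repair efficiency (GFP+ cells) relative to control: compound given one day ahead of doxycycline, which switches on I-SceI endonuclease to cut the chromosomally integrated reporter and create DSBs.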
structure (smiles),measurement,setting,value
CCCCC[C@H](O)CC(=O)CCc1ccc(O)c(OC)c1 [6-Gingerol],NHEJ repair efficiency (log10),[1],-0.0809
same,HR repair efficiency (log10),[2],0.0839
CC1=C2C(=O)O[C@@H](c3ccoc3)[C@]2(C)CCC1 [Fraxinellone],NHEJ repair efficiency (log10),[1],0.105
same,HR repair efficiency (log10),[2],0.113
C=C1CC[C@@H]2[C@](C)(CO)[C@H](O)CC[C@@]2(C)[C@@H]1C/C=C1/C(=O)OC[C@H]1O [Andrographolide],NHEJ repair efficiency (log10),[1],0.0511
same,HR repair efficiency (log10),[2],0.266
C[C@@H]1O[C@@H](OC[C@H]2O[C@@H](OCCc3ccc(O)c(O)c3)[C@H](O)[C@@H](O)[C@@H]2OC(=O)/C=C/c2ccc(O)c(O)c2)[C@H](O)[C@H](O)[C@H]1O [Forsythoside A],NHEJ repair efficiency (log10),[1],0.0797
same,HR repair efficiency (log10),[2],0.189
COc1cc([C@H]2OC[C@H]3[C@@H]2CO[C@H]3c2ccc(OC)c(OC)c2)ccc1O [Phillygenin],NHEJ repair efficiency (log10),[1],0.129
same,HR repair efficiency (log10),[2],0.116
Cn1c(=O)c2c(ncn2C)n(C)c1=O [Caffeine],NHEJ repair efficiency (log10),[1],0.103
same,HR repair efficiency (log10),[2],0.0527
O=C(O)[C@H]1O[C@@H](Oc2cc3oc(-c4ccccc4)cc(=O)c3c(O)c2O)[C@H](O)[C@@H](O)[C@@H]1O [Baicalin],NHEJ repair efficiency (log10),[1],-0.073
same,HR repair efficiency (log10),[2],0.053
C[C@@H]1CCCCCCCCCCCCC(=O)C1 [Muscone],NHEJ repair efficiency (log10),[1],0.1
same,HR repair efficiency (log10),[2],0.229
CC(C)=C1CC[C@@H](C)CC1=O [Pulegone],NHEJ repair efficiency (log10),[1],0.114
same,HR repair efficiency (log10),[2],-0.0589
O=C1/C(=C2\Nc3ccccc3C2=O)Nc2ccccc21 [Indigotin],NHEJ repair efficiency (log10),[1],0.00962
same,HR repair efficiency (log10),[2],-0.105
CC(C)[C@@H]1[C@H]2OC(=O)[C@@H]1[C@@H]1CC[C@@H]3CN(C)[C@H]2[C@@]31C [Dendrobine],NHEJ repair efficiency (log10),[1],0.165
same,HR repair efficiency (log10),[2],0.272
CCCCCCCCC[C@H](O)CC(=O)CCc1ccc(O)c(OC)c1 [10-Gingerol],NHEJ repair efficiency (log10),[1],0.0104
same,HR repair efficiency (log10),[2],0.0717
O=C1O[C@H]2[C@@H]3OC(=O)c4cc(O)c(O)c(O)c4-c4c(cc(O)c(O)c4O)C(=O)OC[C@H]2O[C@@H](OC(=O)c2cc(O)c(O)c(O)c2)[C@@H]3OC(=O)c2cc(O)c(O)c3c2[C@@H]2C1=CC(=O)[C@](O)(O3)C2(O)O [Geraniin],NHEJ repair efficiency (log10),[1],-0.0851
same,HR repair efficiency (log10),[2],0.0593
Cn1c(=O)c2nc[nH]c2n(C)c1=O [Theophylline],NHEJ repair efficiency (log10),[1],0.0481
same,HR repair efficiency (log10),[2],0.0978
O=c1ccc2ccc(O)c(O)c2o1 [Daphnetin],NHEJ repair efficiency (log10),[1],0.0636
same,HR repair efficiency (log10),[2],0.146
C[C@@H]1C(=O)O[C@H](C)[C@H]1C[C@@H](O)[C@](C)(O)[C@H]1CC[C@@]2(O)C3=CC(=O)[C@@H]4C[C@@H](O)[C@@H](O)C[C@]4(C)[C@H]3CC[C@]12C [Cyasterone],NHEJ repair efficiency (log10),[1],0.00995
same,HR repair efficiency (log10),[2],0.0455
CC(CC(=O)C[C@@H](C)[C@H]1CC(=O)[C@@]2(C)C3=C(C(=O)C[C@]12C)[C@@]1(C)CC[C@H](O)C(C)(C)[C@@H]1C[C@@H]3O)C(=O)O (stereo partly specified) [Ganoderic Acid B],NHEJ repair efficiency (log10),[1],0.0835
same,HR repair efficiency (log10),[2],0.0793
Cc1cc(O)cc(O[C@@H]2O[C@H](CO)[C@@H](O)[C@H](O)[C@H]2O)c1 [Orcinol Glucoside],NHEJ repair efficiency (log10),[1],0.0229
same,HR repair efficiency (log10),[2],-0.0841
CC1(C)OC(=O)C=C[C@]2(C)[C@H]3CC[C@@]4(C)[C@H](c5ccoc5)OC(=O)[C@H]5O[C@]54[C@]3(C)C(=O)C[C@@H]12 [Obacunone],NHEJ repair efficiency (log10),[1],-0.0357
same,HR repair efficiency (log10),[2],0.0481
C[N+](C)(C)CC(=O)O [Betaine],NHEJ repair efficiency (log10),[1],-0.243
same,HR repair efficiency (log10),[2],-0.337
O=Cc1ccc(CO)o1 [5-Hydroxymethyl-2-furaldehyde (5-HMF)],NHEJ repair efficiency (log10),[1],-0.174
same,HR repair efficiency (log10),[2],-0.326
O=C(/C=C/c1ccc(O[C@@H]2O[C@H](CO)[C@@H](O)[C@H](O)[C@H]2O)cc1)c1ccc(O)cc1O [Isoliquiritin],NHEJ repair efficiency (log10),[1],-0.0606
same,HR repair efficiency (log10),[2],-0.0597
CC(=O)O[C@@H]1C[C@@]23C[C@@]24CC[C@H](O[C@@H]2OC[C@@H](O)[C@H](O)[C@H]2O)C(C)(C)[C@@H]4CC=C3[C@]2(C)C[C@@H]3OC4(C[C@@H](C)[C@@H]3[C@@]12C)OC(O)C1(C)OC41 (stereo partly specified) [Cimicifugoside],NHEJ repair efficiency (log10),[1],0.0323
same,HR repair efficiency (log10),[2],0.0562
O=C(/C=C/c1ccc(O)c(O)c1)O[C@@H]1CC(O)(C(=O)O)C[C@@H](OC(=O)/C=C/c2ccc(O)c(O)c2)C1O (stereo partly specified) [Isochlorogenic acid A],NHEJ repair efficiency (log10),[1],0.0485
same,HR repair efficiency (log10),[2],0.0109
COc1cc(/C=C/CO)ccc1O[C@@H]1O[C@H](CO)[C@@H](O)[C@H](O)[C@H]1O [Coniferin],NHEJ repair efficiency (log10),[1],0.0205
same,HR repair efficiency (log10),[2],0.0767
O=c1c(-c2ccc(O)cc2)coc2cc(O[C@@H]3O[C@H](CO)[C@@H](O)[C@H](O)[C@H]3O)ccc12 [Daidzin],NHEJ repair efficiency (log10),[1],-0.234
same,HR repair efficiency (log10),[2],0.03
O=C(/C=C/c1ccc(O)cc1)C1=C(O)C(O)([C@@H]2O[C@H](CO)[C@@H](O)[C@H](O)[C@H]2O)C(O)=C([C@@H]2O[C@H](CO)[C@@H](O)[C@H](O)[C@H]2O)C1=O (stereo partly specified) [Hydroxysafflor yellow A],NHEJ repair efficiency (log10),[1],0.0258
same,HR repair efficiency (log10),[2],0.0597
COc1ccc(-c2coc3cc(O)cc(O)c3c2=O)cc1 [Biochanin A],NHEJ repair efficiency (log10),[1],-0.0507
same,HR repair efficiency (log10),[2],0.0228
COc1cc2c(cc1OC)[C@@H]1Cc3ccc(OC)c(OC)c3CN1CC2 [Rotundine],NHEJ repair efficiency (log10),[1],-0.0594
same,HR repair efficiency (log10),[2],0.112
OCCc1ccc(O)cc1 [Tyrosol],NHEJ repair efficiency (log10),[1],0.117
same,HR repair efficiency (log10),[2],0.306
O=C(O)CCC(=O)O [Succinic acid],NHEJ repair efficiency (log10),[1],0.006
same,HR repair efficiency (log10),[2],0.102
C=C1CCC[C@]2(C)C[C@@H]3OC(=O)C(C)=C3C[C@@H]12 [Atractylenolide Ii],NHEJ repair efficiency (log10),[1],-0.0767
same,HR repair efficiency (log10),[2],0.118
COc1ccc(-c2cc(=O)c3c(O)c(OC)c(O)cc3o2)cc1 [Pectolinarigenin],NHEJ repair efficiency (log10),[1],-0.0149
same,HR repair efficiency (log10),[2],-0.0222
COc1cc2c(=O)c(-c3ccc(O)cc3)coc2cc1O [Glycitein],NHEJ repair efficiency (log10),[1],0.0336
same,HR repair efficiency (log10),[2],0.1
OCC1=C[C@@H](O)[C@]2(O[C@@H]3O[C@H](CO)[C@@H](O)[C@H](O)[C@H]3O[C@@H]3O[C@H](CO)[C@@H](O)[C@H](O)[C@H]3O)C=CO[C@@H](O[C@@H]3O[C@H](CO)[C@@H](O)[C@H](O)[C@H]3O)[C@H]12 [Rehmannioside D],NHEJ repair efficiency (log10),[1],-0.165
same,HR repair efficiency (log10),[2],-0.0162
COc1cc(/C=C/C(=O)O)ccc1O [Ferulaic Acid],NHEJ repair efficiency (log10),[1],-0.0555
same,HR repair efficiency (log10),[2],-0.0235
C[C@@H]1CC[C@]2(C(=O)O)CC[C@]3(C)C(=CC[C@@H]4[C@@]5(C)CC[C@H](O)[C@@](C)(CO)[C@@H]5CC[C@]43C)[C@@H]2[C@]1(C)O [Rotundic Acid],NHEJ repair efficiency (log10),[1],-0.0308
same,HR repair efficiency (log10),[2],0.0236
COc1ccc(C(C)=O)c(O)c1 [Paeonol],NHEJ repair efficiency (log10),[1],0.076
same,HR repair efficiency (log10),[2],0.17
CC1(C)CC[C@]2(C(=O)O)[C@H](O)C[C@]3(C)C(=CC[C@@H]4[C@@]5(C)CC[C@H](O)C(C)(C)[C@@H]5CC[C@]43C)[C@H]2C1 [Echinocystic acid],NHEJ repair efficiency (log10),[1],-0.117
same,HR repair efficiency (log10),[2],0.0642
C=C1C[C@@]23CC[C@H]4[C@@](C)(CCC[C@@]4(C)C(=O)O[C@@H]4O[C@H](CO)[C@@H](O)[C@H](O)[C@H]4O)[C@@H]2CC[C@]1(O[C@@H]1O[C@H](CO)[C@@H](O)[C@H](O)[C@H]1O[C@@H]1O[C@H](CO)[C@@H](O)[C@H](O)[C@H]1O)C3 [Stevioside],NHEJ repair efficiency (log10),[1],0.149
same,HR repair efficiency (log10),[2],0.296
COc1ccc(/C=C/c2cc(O)cc(O[C@@H]3O[C@H](CO)[C@@H](O)[C@H](O)[C@H]3O)c2)cc1O [Rhapontin],NHEJ repair efficiency (log10),[1],0.134
same,HR repair efficiency (log10),[2],0.0931
OC[C@H]1O[C@@H](Oc2ccc(O)cc2)[C@H](O)[C@@H](O)[C@@H]1O [Arbutin],NHEJ repair efficiency (log10),[1],-0.0725
same,HR repair efficiency (log10),[2],0.0689
CO[C@]1(CC[C@H](C)CO[C@@H]2O[C@H](CO)[C@@H](O)[C@H](O)[C@H]2O)O[C@H]2C[C@H]3[C@@H]4CC[C@@H]5C[C@@H](O[C@@H]6O[C@H](CO)[C@H](O)[C@H](O)[C@H]6O[C@@H]6O[C@H](CO)[C@@H](O)[C@H](O)[C@H]6O)CC[C@]5(C)[C@H]4CC[C@]3(C)[C@H]2[C@@H]1C [Anemarsaponin E],NHEJ repair efficiency (log10),[1],0.0103
same,HR repair efficiency (log10),[2],-0.0664
Cc1c(O)c(C)c2c(c1O)C(=O)C[C@@H](c1ccc(O)cc1)O2 [Farrerol],NHEJ repair efficiency (log10),[1],-0.0045
same,HR repair efficiency (log10),[2],0.437
COc1cc2c(c(O)c1OC)-c1c(cc(OC)c(OC)c1OC)C[C@@H](C)[C@@H](C)C2 [Schisanhenol],NHEJ repair efficiency (log10),[1],-0.161
same,HR repair efficiency (log10),[2],-0.0391
C[C@@H]1O[C@@H](O[C@H]2[C@H](Oc3cc(O)c(C(=O)CCc4ccc(O)cc4)c(O)c3)O[C@H](CO)[C@@H](O)[C@@H]2O)[C@H](O)[C@H](O)[C@H]1O,NHEJ repair efficiency (log10),[1],-0.0363
same,HR repair efficiency (log10),[2],-0.0118
CC(C)=CCC[C@](C)(O[C@@H]1O[C@H](CO[C@@H]2O[C@H](CO)[C@@H](O)[C@H](O)[C@H]2O)[C@@H](O)[C@H](O)[C@H]1O)[C@H]1CC[C@]2(C)[C@@H]1[C@H](O)C[C@@H]1[C@@]3(C)CC[C@H](O[C@@H]4O[C@H](CO)[C@@H](O)[C@H](O)[C@H]4O[C@@H]4O[C@H](CO)[C@@H](O)[C@H](O)[C@H]4O)C(C)(C)[C@@H]3CC[C@]12C [Ginsenoside Rb1],NHEJ repair efficiency (log10),[1],0.0709
same,HR repair efficiency (log10),[2],0.217
CC1(C)CC[C@]2(C(=O)O)CC[C@]3(C)C(=CC[C@@H]4[C@@]5(C)C[C@@H](O)[C@H](O)C(C)(C)[C@@H]5CC[C@]43C)[C@@H]2C1 [Maslinic Acid],NHEJ repair efficiency (log10),[1],-0.0568
same,HR repair efficiency (log10),[2],-0.0914
COc1ccc2c(OC)c3ccoc3nc2c1OC [Skimmianine],NHEJ repair efficiency (log10),[1],-0.0606
same,HR repair efficiency (log10),[2],0.00427
O=C(O)C(O)Cc1ccc(O)c(O)c1 (stereo unspecified) [Sodium Danshensu],NHEJ repair efficiency (log10),[1],-0.0204
same,HR repair efficiency (log10),[2],0.0346
C=C1C(=O)O[C@@H]2/C=C(\C)CC/C=C(\C)CC[C@@H]12 [Costunolide],NHEJ repair efficiency (log10),[1],-0.04
same,HR repair efficiency (log10),[2],0.07
"CC1(C)[C@H](OC(=O)c2ccccc2)CC[C@]2(C)C3=C([C@@H](O)C[C@@H]12)[C@@]1(C)CC[C@@]2(C)CC[C@@](C)(COC(=O)c4ccccc4)C[C@H]2[C@]1(C)CC3 [3,29-Dibenzoyl Rarounitriol]",NHEJ repair efficiency (log10),[1],-0.00463
same,HR repair efficiency (log10),[2],0.103
COc1cc(O)c(C(C)=O)cc1S(=O)(=O)O [Sodium Paeonol Sulfonate],NHEJ repair efficiency (log10),[1],0.0246
same,HR repair efficiency (log10),[2],0.0512
